The source made the active and inactive calls. Rule for the calls: active = hit-call score of the fitted dose curve at least 0.9, where 1 is the maximum; inactive = score below 0.9.
How the values were obtained:
[1] = ATG_E_Box_CIS: Attagene CIS-FACTORIAL HepG2 Assay for human Enhancer Box (E-box) (AID 2282936); conditions: HepG2 E-box cis-reporter transcription, actives raise or lower the signal
In short: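 HepG2 cells transiently transfected with multiplexed cis-element reporter units, dosed 24 h; reporter mRNA quantified by RT-PCR, 6-FAM labelling, HpaI digestion and capillary electrophoresis. E-box (USF1) signal fitted bidirectionally vs DMSO.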

[2] = ATG_M_61_CIS: Attagene CIS-FACTORIAL HepG2 Assay for M61 Transcription Factor (Internal Marker) (AID 2282937); conditions: HepG2 Attagene CIS-FACTORIAL M61 internal marker reporter; actives raise or lower the signal
In short: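 Transfect HepG2 with MRTUs; dose 24 h; isolate RNA; reverse-transcribe with DNase I treatment; PCR-amplify, FAM-label and cut with HpaI for 2 h at 37 C; resolve by CE. Bidirectional fitting against DMSO.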

[3] = ATG_EGR_CIS: Attagene CIS-FACTORIAL HepG2 Assay for human Early Growth Response 1 (EGR1) (AID 2282938); conditions: HepG2 Attagene CIS-FACTORIAL EGR reporter mRNA; actives raise or lower the signal
In short: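 After a 24 h treatment of transiently transfected HepG2 cells, total RNA was reverse-transcribed and reporter sequences PCR-amplified, labelled and run on capillary electrophoresis. Reporters sit under cis-regulatory promoters sensing endogenous factors.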

[4] = ATG_M_19_CIS: Attagene CIS-FACTORIAL HepG2 Assay for M19 Transcription Factor (Internal Marker) (AID 2282939); conditions: HepG2 Attagene CIS-FACTORIAL M19 internal marker reporter; actives raise or lower the signal
In short: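 In this multiplexed cell assay, transiently transfected HepG2 reporter units report endogenous transcription-factor activity; after 24 hours of treatment, labelled reporter cDNA fragments are quantified by capillary electrophoresis and fitted bidirectionally against DMSO.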

[5] = ATG_ERE_CIS: Attagene CIS-FACTORIAL HepG2 Assay for Estrogen Response Element (ERE) (AID 2282940); conditions: HepG2 ERE cis-reporter, Attagene RNA transcript; actives raise or lower the signal
In short: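 Measuring endogenous transcription factor output, the assay doses transfected HepG2 cells for 24 hours and quantifies reporter transcripts by fluorescent RT-PCR and capillary electrophoresis, with DMSO as baseline.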

[6] = ATG_Ets_CIS: Attagene CIS-FACTORIAL HepG2 Assay for human Erythroblast Transformation Specific (ETS) (AID 2282941); conditions: HepG2 ETS cis-reporter transcription, actives raise or lower the signal
In short: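 HepG2 cells transiently transfected with cis-promoter reporter transcription units were dosed for 24 h; reporter mRNA was measured by RT-PCR, 6-FAM primer extension, HpaI digestion and capillary electrophoresis, with bidirectional fitting against DMSO baseline.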

[7] = molecular target: Hepatocyte nuclear factor 3-beta (Homo sapiens) (UniProt Q9Y261); experiment: ATG_FoxA2_CIS: Attagene CIS-FACTORIAL HepG2 Assay for human Forkhead box A2 (FOXA2) (AID 2282942); conditions: HepG2 cis-reporter transcription factor activity, 24 h; actives raise or lower the signal
In short: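 24 h dosing of HepG2 bearing cis-reporter constructs; mRNA readout by RT-PCR/CE fluorescence; bidirectional fit, DMSO baseline.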

[8] = ATG_FoxO_CIS: Attagene CIS-FACTORIAL HepG2 Assay for human Forkhead box O (FoxO) (AID 2282943); conditions: HepG2 Attagene cis-reporter, FoxO element, mRNA; actives raise or lower the signal
In short: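 HepG2 cells transiently transfected with cis-element-driven reporter units report endogenous FoxO activity. After 24 h chemical exposure, reporter mRNA quantified by RT-PCR, fluorescent labeling, HpaI digestion and capillary electrophoresis; bidirectional fit versus DMSO.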

[9] = ATG_GATA_CIS: Attagene CIS-FACTORIAL HepG2 Assay for human GATA Binding Protein (AID 2282944); conditions: HepG2 GATA cis-element reporter, Attagene multiplex mRNA; actives raise or lower the signal
In short: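 Measures endogenous transcription factor-driven reporter mRNA in HepG2 cells transiently carrying cis-regulated constructs. 24 h dosing; RNA via oligo(dT) reverse transcription, PCR, HpaI digestion, capillary electrophoresis; fitted relative to DMSO.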

[10] = ATG_GLI_CIS: Attagene CIS-FACTORIAL HepG2 Assay for human Zinc Finger Protein GLI1 (AID 2282945); conditions: HepG2, Attagene cis-factorial reporter mRNA, GLI element; actives raise or lower the signal
In short: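 Transiently transfected HepG2 cells report endogenous transcription factor activity via cis-element-driven reporter units. After 24 h compound exposure, reporter mRNA was measured by RT-PCR with capillary electrophoresis; bidirectional fitting against DMSO baseline.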

[11] = molecular target: Bile acid receptor (Homo sapiens) (UniProt Q96RI1); experiment: ATG_IR1_CIS: Attagene CIS-FACTORIAL HepG2 Assay for human Nuclear Receptor Subfamily 1 Group H Member 4 (NR1H4), IR1 submotif (AID 2282946); conditions: IR1 reporter transcription, actives raise or lower the signal
In short: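 HepG2 cells transiently transfected with multiple cis-promoter-driven reporter units to measure endogenous transcription factor activity; 24 h exposure. Reporter mRNA read by RT-PCR, FAM labelling, HpaI digestion and capillary electrophoresis. Bidirectional fit versus DMSO.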

[12] = ATG_GRE_CIS: Attagene CIS-FACTORIAL HepG2 Assay for human Glucocorticoid Response Elements (GRE) (AID 2282947); conditions: HepG2 GRE cis-reporter, Attagene multiplex mRNA; actives raise or lower the signal
In short: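 Transiently transfected HepG2 cells carrying GRE cis-reporter units (endogenous TF activity) dosed 24 h; reporter mRNA quantified by RT-PCR, 6-FAM labelling, HpaI digestion and capillary electrophoresis. Bidirectional fit versus DMSO baseline.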

[13] = ATG_ISRE_CIS: Attagene CIS-FACTORIAL HepG2 Assay for human Interferon Regulatory Factor 1 (IRF1) binding to an Interferon-Stimulated Response Element (ISRE) (AID 2282948); conditions: HepG2 ISRE cis-reporter (Attagene), mRNA transcription readout; actives raise or lower the signal
In short: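 HepG2 cells transiently transfected with multiplexed cis-promoter reporter units; after 24 h compound exposure, reporter mRNA quantified by RT-PCR, FAM labelling, HpaI digestion and capillary electrophoresis. Bidirectional fit versus DMSO baseline.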

[14] = ATG_M_32_CIS: Attagene CIS-FACTORIAL HepG2 Assay for M32 Transcription Factor (Internal Marker) (AID 2282949); conditions: HepG2 Attagene cis-factorial M32 reporter, mRNA; actives raise or lower the signal;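 note: background control marker of the multiplexed CIS panel rather than a real target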
In short: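 Fluorescent capillary electrophoresis peaks of HpaI-digested, FAM-labelled RT-PCR reporter products give the signal. Source: transiently transfected human liver HepG2 cells, 24 h after chemical dosing; bidirectional fitting against DMSO.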

[15] = molecular target: Hypoxia-inducible factor 1-alpha (Homo sapiens) (UniProt Q16665); experiment: ATG_HIF1a_CIS: Attagene CIS-FACTORIAL HepG2 Assay for human Hypoxia Inducible Factor 1 (HIF1A) (AID 2282951); conditions: HepG2 Attagene cis-factorial HIF1a reporter transcription; actives raise or lower the signal
In short: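 After 24 h chemical exposure of reporter-transfected HepG2 cells, reporter cDNA was PCR-amplified, labelled by 6-FAM primer extension (2 min 95 C, 20 s 68 C, 10 min 72 C), HpaI-cut (2 h, 37 C) and analysed by CE.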

[16] = molecular target: Hepatocyte nuclear factor 6 (Homo sapiens) (UniProt Q9UBC0); experiment: ATG_HNF6_CIS: Attagene CIS-FACTORIAL HepG2 Assay for human Hepatocyte Nuclear Factor 6 (HNF6) (AID 2282952); conditions: HepG2 Attagene cis-factorial HNF6 reporter transcription; actives raise or lower the signal
In short: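 HepG2 cells transiently transfected with cis-element-driven multiple reporter transcription units, dosed 24 h; reporter mRNA quantified by RT-PCR, FAM primer extension, HpaI digestion and capillary electrophoresis; bidirectional fit versus DMSO baseline.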

[17] = molecular target: Heat shock factor protein 1 (Homo sapiens) (UniProt Q00613); experiment: ATG_HSE_CIS: Attagene CIS-FACTORIAL HepG2 Assay for human Heat Shock Transcription Factor 1 (HSE) (AID 2282953); conditions: HepG2 HSE cis-reporter, Attagene RNA transcription; actives raise or lower the signal
In short: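 Using HepG2 with transfected cis-driven reporter constructs, compound effects on endogenous factor activity are scored as reporter mRNA change at 24 h. Detection: RT-PCR, HpaI digestion, capillary electrophoresis; bidirectional fitting to DMSO.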

[18] = ATG_MRE_CIS: Attagene CIS-FACTORIAL HepG2 Assay for human Metal Responsive Element (MRE) (AID 2282954); conditions: HepG2 MRE cis-reporter transcription, Attagene multiplex; actives raise or lower the signal
In short: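 HepG2 cells transiently transfected with cis-element-driven reporter units; mRNA measured 24 h after dosing. Reporter transcripts quantified by RT-PCR, FAM labelling, HpaI digestion and capillary electrophoresis; bidirectional fit versus DMSO.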

[19] = ATG_M_06_CIS: Attagene CIS-FACTORIAL HepG2 Assay for M06 Transcription Factor (Internal Marker) (AID 2282950); conditions: HepG2 Attagene CIS-FACTORIAL M06 internal marker reporter; actives raise or lower the signal
In short: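 One of many multiplexed endpoints: HepG2 reporter mRNA after 24 h dosing, detected by RT-PCR and capillary electrophoresis fluorescence; gain or loss of signal analysed against DMSO.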

[20] = ATG_PBREM_CIS: Attagene CIS-FACTORIAL HepG2 Assay for human Phenobarbital-responsive Enhancer Module (PBREM) (AID 2282955); conditions: HepG2 PBREM cis-reporter, Attagene multiplexed transcription; actives raise or lower the signal
In short: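 Measures endogenous factor action on a phenobarbital-responsive enhancer module. HepG2 transiently carrying cis reporters, 24 h treatment, mRNA read-out by RT-PCR plus capillary electrophoresis.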

Measured: AC50

Hepatocyte nuclear factor 3-beta (Homo sapiens), sequence (Q9Y261 whole entry, looked up): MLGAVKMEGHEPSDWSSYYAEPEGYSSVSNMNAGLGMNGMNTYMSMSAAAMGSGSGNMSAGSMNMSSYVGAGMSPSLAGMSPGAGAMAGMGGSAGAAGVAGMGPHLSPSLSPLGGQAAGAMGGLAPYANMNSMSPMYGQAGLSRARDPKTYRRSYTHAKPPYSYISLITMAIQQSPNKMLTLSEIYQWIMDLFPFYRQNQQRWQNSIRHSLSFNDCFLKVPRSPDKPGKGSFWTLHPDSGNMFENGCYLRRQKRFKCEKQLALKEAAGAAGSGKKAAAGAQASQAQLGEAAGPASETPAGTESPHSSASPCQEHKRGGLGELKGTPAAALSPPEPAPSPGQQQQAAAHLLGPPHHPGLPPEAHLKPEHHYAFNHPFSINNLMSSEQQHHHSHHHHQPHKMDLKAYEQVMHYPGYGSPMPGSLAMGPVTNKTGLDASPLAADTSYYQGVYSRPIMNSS
Bile acid receptor (Homo sapiens), sequence (Q96RI1 whole entry, looked up): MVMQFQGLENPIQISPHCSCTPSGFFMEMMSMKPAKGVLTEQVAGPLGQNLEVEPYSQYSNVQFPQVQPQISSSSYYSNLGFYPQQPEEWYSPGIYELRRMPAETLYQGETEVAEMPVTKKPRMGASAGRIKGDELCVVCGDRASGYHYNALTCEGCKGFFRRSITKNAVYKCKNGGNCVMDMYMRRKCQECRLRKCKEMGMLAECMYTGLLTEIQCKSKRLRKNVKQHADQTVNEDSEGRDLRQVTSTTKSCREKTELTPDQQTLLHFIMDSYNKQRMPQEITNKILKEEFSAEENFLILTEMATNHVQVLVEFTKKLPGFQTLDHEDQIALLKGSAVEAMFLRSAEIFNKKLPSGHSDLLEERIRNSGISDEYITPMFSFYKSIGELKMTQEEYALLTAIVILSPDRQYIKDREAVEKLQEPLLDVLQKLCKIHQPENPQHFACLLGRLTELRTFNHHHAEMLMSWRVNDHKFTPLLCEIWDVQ
Heat shock factor protein 1 (Homo sapiens), sequence (Q00613 whole entry, looked up): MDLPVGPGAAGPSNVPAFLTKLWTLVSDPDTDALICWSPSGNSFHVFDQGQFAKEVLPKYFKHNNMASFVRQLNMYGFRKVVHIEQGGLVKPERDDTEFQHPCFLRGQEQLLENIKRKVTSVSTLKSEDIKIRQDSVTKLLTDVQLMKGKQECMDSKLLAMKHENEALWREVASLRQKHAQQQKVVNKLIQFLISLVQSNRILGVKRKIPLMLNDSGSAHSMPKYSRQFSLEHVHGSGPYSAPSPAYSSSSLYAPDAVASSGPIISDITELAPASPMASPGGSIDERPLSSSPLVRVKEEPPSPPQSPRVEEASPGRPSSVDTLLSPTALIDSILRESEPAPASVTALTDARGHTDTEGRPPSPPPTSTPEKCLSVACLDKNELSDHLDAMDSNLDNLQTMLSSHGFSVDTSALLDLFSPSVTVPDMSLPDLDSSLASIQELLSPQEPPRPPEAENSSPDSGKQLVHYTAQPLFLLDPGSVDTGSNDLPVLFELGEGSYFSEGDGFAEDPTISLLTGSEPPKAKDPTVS
Hypoxia-inducible factor 1-alpha (Homo sapiens), sequence (Q16665 whole entry, looked up): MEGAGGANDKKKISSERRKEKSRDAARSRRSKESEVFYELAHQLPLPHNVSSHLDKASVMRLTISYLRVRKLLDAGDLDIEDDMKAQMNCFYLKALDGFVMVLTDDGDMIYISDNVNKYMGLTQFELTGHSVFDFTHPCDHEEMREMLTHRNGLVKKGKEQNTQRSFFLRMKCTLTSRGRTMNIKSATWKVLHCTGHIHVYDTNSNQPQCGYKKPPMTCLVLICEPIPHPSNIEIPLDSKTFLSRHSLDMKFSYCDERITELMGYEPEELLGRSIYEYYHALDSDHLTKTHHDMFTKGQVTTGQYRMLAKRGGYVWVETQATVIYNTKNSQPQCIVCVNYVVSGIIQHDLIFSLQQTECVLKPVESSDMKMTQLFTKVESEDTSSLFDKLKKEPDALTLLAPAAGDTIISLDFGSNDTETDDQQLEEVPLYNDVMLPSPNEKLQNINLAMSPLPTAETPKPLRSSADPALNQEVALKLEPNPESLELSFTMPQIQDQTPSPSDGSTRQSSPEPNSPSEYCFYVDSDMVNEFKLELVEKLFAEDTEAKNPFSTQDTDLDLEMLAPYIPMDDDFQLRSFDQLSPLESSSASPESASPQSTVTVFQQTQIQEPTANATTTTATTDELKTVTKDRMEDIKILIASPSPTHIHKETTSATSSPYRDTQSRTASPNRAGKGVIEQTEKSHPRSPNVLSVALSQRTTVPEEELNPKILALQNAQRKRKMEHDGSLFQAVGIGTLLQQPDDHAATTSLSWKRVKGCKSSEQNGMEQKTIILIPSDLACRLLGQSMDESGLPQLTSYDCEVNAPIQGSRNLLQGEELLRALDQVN
Hepatocyte nuclear factor 6 (Homo sapiens), sequence (Q9UBC0 whole entry, looked up): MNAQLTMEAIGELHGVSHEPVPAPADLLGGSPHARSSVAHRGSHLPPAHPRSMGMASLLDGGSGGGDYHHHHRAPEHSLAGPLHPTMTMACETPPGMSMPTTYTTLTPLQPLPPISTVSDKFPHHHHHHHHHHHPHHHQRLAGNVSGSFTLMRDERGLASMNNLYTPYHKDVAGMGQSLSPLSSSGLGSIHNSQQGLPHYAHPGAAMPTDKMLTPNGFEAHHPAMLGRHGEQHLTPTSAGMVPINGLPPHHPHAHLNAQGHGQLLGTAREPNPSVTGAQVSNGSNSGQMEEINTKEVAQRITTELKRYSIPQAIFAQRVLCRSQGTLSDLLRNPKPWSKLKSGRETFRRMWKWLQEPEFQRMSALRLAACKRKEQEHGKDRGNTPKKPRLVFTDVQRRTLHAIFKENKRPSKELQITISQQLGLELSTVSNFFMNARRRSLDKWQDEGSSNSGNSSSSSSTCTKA

OCCN(CCO)c1ccccc1
not listed: [19] | [20]
inactive: all other assays above

CCC(C)C=O (centres undefined)
not listed: [12]
inactive: all other assays above

Cc1cccc(N)n1
not listed: [12] | [17] | [20]
inactive: all other assays above

CCCCOCCOC(=O)COc1nc(Cl)c(Cl)cc1Cl
active: [5] 26.2 µM
not listed: [16] | [17] | [20]
inactive: all other assays above

C=C(C)C(=O)OCCO
not listed: [13]
inactive: all other assays above

CC(C)(C)C(=O)C=Cc1ccc(Cl)cc1
active: [1] 165 µM | [2] 148 µM | [3] 30.2 µM | [5] 155 µM | [7] 178 µM | [10] 59.1 µM | [11] 10 µM | [14] 132 µM | [15] 26.3 µM | [16] 23.6 µM | [17] 34.3 µM | [18] 34 µM
inactive: [4] | [6] | [8] | [9] | [12] | [20]

O=C(/C=C/C=C/c1ccc2c(c1)OCO2)N1CCCCC1
active: [3] 100 µM | [11] 69.4 µM | [13] 89.5 µM | [17] 159 µM | [18] 96.1 µM
not listed: [12] | [15] | [16]
inactive: all other assays above

CCCCC(CC)COC(=O)c1ccccc1 (centres undefined)
active: [5] 37.3 µM
not listed: [11]
inactive: all other assays above

From PubChem BioAssay (EPA / NIEHS)
